About 83,000 compounds went through this panel and 20% of them were active in at least one assay; those are over-represented in the sample as a whole.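 Note: values are percent growth. 100 is the growth of untreated cells, values between 100 and 0 indicate rising inhibition; between -100 and 0 indicates cell death.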 Unmarked numbers belong to inactive results. Activity calls are given as the source filed them. Rule for the calls: active = growth percent below 10; inactive = the rest.
Columns and labels:
Experiment in all cases: NCI-60 one-dose screen, 48 h (100 = growth as untreated, 0 = no growth, -100 = all killed)
[1] = test system: DU-145 prostate; conditions: 10 µM unless noted
[2] = test system: K-562 leukemia; conditions: 10 µM unless noted
[3] = test system: MALME-3M melanoma; conditions: 10 µM unless noted
[4] = test system: MDA-MB-231 breast; conditions: 10 µM unless noted
[5] = test system: RXF 393 renal; conditions: 10 µM unless noted
[6] = test system: SF-268 CNS; conditions: 10 µM unless noted
[7] = test system: SF-295 CNS; conditions: 10 µM unless noted
[8] = test system: SF-539 CNS; conditions: 10 µM unless noted
[9] = test system: UACC-257 melanoma; conditions: 10 µM
[10] = test system: M14 melanoma; conditions: 10 µM unless noted
[11] = test system: HCT-15 colon; conditions: 10 µM unless noted
[12] = test system: HT29 colon; conditions: 10 µM unless noted
[13] = test system: SNB-75 CNS; conditions: 10 µM unless noted
[14] = test system: SNB-19 CNS; conditions: 10 µM unless noted
[15] = test system: U251 CNS; conditions: 10 µM unless noted
[16] = test system: PC-3 prostate; conditions: 10 µM unless noted
[17] = test system: SK-MEL-5 melanoma; conditions: 10 µM unless noted
[18] = test system: UACC-62 melanoma; conditions: 10 µM unless noted
[19] = test system: LOX IMVI melanoma; conditions: 10 µM unless noted
[20] = test system: SK-MEL-28 melanoma; conditions: 10 µM unless noted

| SMILES | growth [1] | growth [2] | growth [3] | growth [4] | growth [5] | growth [6] | growth [7] | growth [8] | growth [9] | growth [10] | growth [11] | growth [12] | growth [13] | growth [14] | growth [15] | growth [16] | growth [17] | growth [18] | growth [19] | growth [20] |
| --- | --- | --- | --- | --- | --- | --- | --- | --- | --- | --- | --- | --- | --- | --- | --- | --- | --- | --- | --- | --- |
| COc1cc(/C=C\c2cc(OC)c(OC)c(OC)c2)cc(N/C=C\C(=O)c2c[nH]c3ccccc23)c1OC | 41.7% | -9.37% (active) | -58.2% (active) | -12% (active) | -35.3% (active) | 72% | 55.8% | -95.2% (active) | 33.4% | 52.9% | -39% (active) | -77.7% (active) | 34% | 54.1% | 58.7% | 37.3% | 54.2% | 3.34% (active) | -73.3% (active) | -90% (active) |
| COc1ccc(C2=CC(c3ccc(Oc4ccnc5cc(Cl)ccc45)c(OC)c3)c3c(nc(OC)[nH]c3=O)N2)cc1 (stereo not given) | 75.6% | 28% | 78.5% | 75.2% | 78% | 61.6% | 96.5% | 105% | 87.5% | 82.8% | 44.5% | 50.5% | 73.1% | 75.1% | 67.7% | 54.9% | 74.6% | 51.9% | 52.7% | 91.1% |
| Oc1ccc(Cl)cc1-c1cc(-c2ccc(Cl)cc2)n[nH]1 | 78.1% | 39.9% | 61.3% | 37.5% | 72.9% | 66.7% | 95.3% | 91.9% | 88.1% | 76.7% | 25% | 103% | 59.1% | 81.2% | 59.3% | 45.6% | 70.9% | 64% | 58.2% | 87.6% |
| O=C(CN1CCOCC1)Nc1ccc(-c2nc3ccccc3s2)cc1 | 109% | 99.3% | 117% | 96.8% | 111% | 110% | 98.2% | 89.7% | 101% | 101% | 93.7% | 103% | 100% | 101% | 89.5% | 93% | 92.7% | 100% | 99.9% | 102% |
| COC12CC(=O)C(C(C)=O)=C(O)C1(C)c1c(O)c(C)c(O)c(C(C)=O)c1O2 (stereo not given) | 90.2% | 70.4% | 90.7% | 92.7% | 90.3% | 78.4% | 13.3% | 78.5% | 90.7% | 66.7% | 66.6% | 86.5% | 83.5% | 52.8% | 57.2% | 73% | 46.1% | 40.6% | 57.5% | 86.4% |
| Cc1nc(Nc2cccnc2)sc1C(=O)/C=C/c1ccc(F)cc1 | 9.5% (active) | 11.4% | 88.1% | 89.2% | 18.1% | 42.1% | 42.4% | 18.2% | 73.5% | 25.5% | 20.4% | 8.45% (active) | 2.4% (active) | 18.9% | 12.9% | 27.6% | 67.6% | 46.3% | 8.41% (active) | 87.6% |
| CN1C(=O)[C@H]2c3c1cccc3[C@@]13NC(=O)O[C@H]1[C@H](CCC3(C)C)C2(C)C | 106% | 82.6% | 110% | 88.6% | 101% | 95.2% | 75% | 98% | 104% | 108% | 93.6% | 100% | 81.1% | 90.7% | 103% | 84.6% | 98.1% | 85.4% | 100% | 109% |
| c1cc(-c2ccc3c(c2)OCO3)n2nccc2n1 | 106% | 102% | 104% | 106% | 96.4% | 104% | 99.9% | 89.1% | 103% | 109% | 97.2% | 103% | 84.5% | 101% | 95.8% | 93.9% | 98.2% | 113% | 102% | 105% |
| COc1cc(Cn2c(-c3nonc3N)nc3ccccc32)ccc1C | 13.8% | 10.4% | 80.7% | 22.3% | -8.35% (active) | 40.3% | 26% | -32.8% (active) | 65.2% | 14% | 19.5% | 0.109% (active) | -0.424% (active) | 53.8% | 21.6% | 24.4% | 19.1% | 37.9% | 42.6% | 51.6% |
| COc1ccc2c(c1)C(=O)/C(=C/c1ccc(O)cc1)O2 | 109% | 59.7% | 71.2% | 78.5% | -59.9% (active) | 97.9% | 98.1% | 80.2% | 86.7% | 93.4% | 52.1% | 90.1% | 67.5% | 89.3% | 92.9% | 39.6% | 87.8% | 77.1% | 45.5% | 92.6% |
| Cc1nc2sccn2c1-c1csc(Nc2ccccc2Cl)n1 | 68.2% | 12.5% | 56.2% | 66.5% | 67.2% | 71.3% | 36.2% | 52% | 46% | 36.9% | 34.2% | 15.4% | 56.9% | 65.6% | 42.1% | 53.5% | 11.5% | 46.7% | 45.5% | 65.6% |
| Cc1nc(Nc2cccnc2)sc1C(=O)/C=C/c1ccc(Cl)cc1 | 17.6% | 7.88% (active) | 89.7% | 73.9% | 16.2% | 46.7% | 42.8% | -14.5% (active) | 73.7% | 38.2% | 15% | 6.4% (active) | -1.63% (active) | 14.2% | 3.86% (active) | 29.4% | 73.1% | 36.1% | 0.346% (active) | 77.8% |
| NC(CC(N)C(=O)O)C(=O)O (stereo not given) | 115% | 91.8% | 104% | 103% | 89.6% | 109% | 101% | 97.9% | 95.2% | 104% | 88.4% | 84.4% | 88.4% | 108% | 93.8% | 92.2% | 85% | 98% | 99.4% | 90.1% |
| Cc1ccc(Cn2c(-c3cccs3)nc3ccccc32)cc1 | 110% | 5.16% (active) | 120% | 96.2% | 92.5% | 104% | 72% | 102% | 89.9% | 107% | 81.7% | 92.7% | 62.2% | 95.1% | 85.5% | 72.2% | 82.4% | 85.4% | 82.5% | 111% |
| O=c1oc2cc(OS(=O)(=O)c3ccccc3)c(Cl)cc2c2c1CCCCCC2 | 93.6% | 84.9% | 106% | 89.4% | 90.8% | 100% | 92.6% | 78.4% | 92.8% | 80.3% | 84.6% | 67.7% | 83.1% | 93.3% | 87.5% | 73.9% | 77.9% | 70.3% | 90.1% | 91.2% |

From PubChem BioAssay (NCI)
